# CSC inhib: cancer stem cell inhibition | AID 2717 | cancer stem cell-like cells viability, luminescence | inhibition, % at 7.5 µM | hit rate 1.1% among 300,000; in the data active means inhibition above about 75%; inconclusive means no clear call, values can overlap the other calls; tested in HMLE shEcad cells
# Beta apoptosis: blocks beta cell apoptosis | INS-1E cytokine-induced death, ATP luminescence, 48 h; percent of positive-control rescue, neutral wells zero | protection from apoptosis, % (test concentration not listed) | hit rate 0.8% among 300,000 | AID 435005;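 active means Every replicate reaches about 75%, or at least half do and their mean reaches it too, limit read from the data; inconclusive means At least half of replicates reach the limit but their mean does not; inactive means Under half of replicates reach the limit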;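 further: 0% = cytokine-treated negative control wells and 100% = positive control rescue; higher means more ATP so stronger rescue from cytokine killing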
# PP1 counter: PP1-alpha (human) inhibition in PP5 counter-screen. P62136. purified PP1alpha, OMFP fluorescence. inhibition, % at 6.7 µM. hit rate 0.9% among 320,000;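 active means inhibition above the mean inhibition of all tested compounds plus 3 SD, computed separately for each screening campaign, cut at about 15% in these data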
# Target sequence (P62136 whole entry, looked up): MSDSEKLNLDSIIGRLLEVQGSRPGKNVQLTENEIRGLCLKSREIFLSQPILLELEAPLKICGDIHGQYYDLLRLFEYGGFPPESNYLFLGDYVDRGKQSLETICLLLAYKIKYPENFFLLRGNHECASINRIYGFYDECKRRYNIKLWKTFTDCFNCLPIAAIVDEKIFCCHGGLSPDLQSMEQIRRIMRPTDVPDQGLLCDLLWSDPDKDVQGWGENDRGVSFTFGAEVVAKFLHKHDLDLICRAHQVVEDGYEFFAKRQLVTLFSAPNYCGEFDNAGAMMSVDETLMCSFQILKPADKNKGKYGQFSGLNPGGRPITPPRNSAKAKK
# SKKanGAS inh: blocks kanamycin growth of S. pyogenes SKKanGAS strain; BacTiter-Glo, 6 h; inhibition, % at 7.5 µM; hit rate 1.3% among 300,000; AID 1662;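 active means mean replicate score, as percent of positive control median, at least 50; inconclusive means mean below 50 but one replicate at or above 50; inactive means mean and every replicate below 50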;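 further: strain carries kanamycin resistance gene driven by streptokinase promoter and grows in 40 µg/ml kanamycin; loss of luminescence reflects streptokinase promoter inhibition or plain growth inhibition; 0% = median of DMSO wells and 100% = positive control at its reference dose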
# PP5 primary: blocks human protein phosphatase 5 activity; hit rate 0.18% among 320,000; P53041; inhibition, % at 6.7 µM; purified PP5c, OMFP substrate fluorescence;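 active means inhibition above the campaign's mean inhibition across all tested compounds plus 3 SD, cut at about 9.5% in these data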;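 further: 0% = DMSO only and 100% = 100 µM cantharidin control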
# Numbers without * were called inactive; ? = inconclusive; . = no result given. Compounds with a hit are over-represented: about 3.1% of the library has one in this group of screens.
SMILES,CSC inhib,Beta apoptosis,PP1 counter,SKKanGAS inh,PP5 primary
CC(=O)c1ccc(NC(=O)C(C)Oc2ccc(N(C)S(=O)(=O)c3ccc(C)cc3)cc2)cc1 (stereo not given),-8,-6,-2,.,4
COc1cc(/C=C2/CCCC(C(=O)C(F)(F)F)=C2O)ccc1O,-5,-2,-3,-9,1
Cc1c(Cc2ccccc2)c(=O)oc2cc(OCc3ccc(C(=O)O)cc3)ccc12,-5,-2,3,54*,2
CN1C(=O)N(C)C2(c3ccccc3)NC(=O)NC12c1ccccc1 (stereo not given),-3,-5,-3,-6,2
Cc1cccc2cc(CN(Cc3ccco3)C(c3nnnn3CCc3ccccc3)C(C)C)c(=O)[nH]c12 (stereo not given),37,10,16*,25,4
COc1ccc2cc(-c3ccon3)ccc2c1,.,.,1,-1,1
O=c1c2ccccc2nc(COc2ccccc2)n1/N=C/c1ccc(O)cc1O,67,87*,-3,12,2
O=C(Cn1cnc2ccccc2c1=O)Nc1nc2ccccc2s1,0,-3,2,5,2
O=S(=O)(Nc1ccc(O)c2ccccc12)c1ccc(Br)cc1,36,.,6,8,3
C/C=C\C=C\C(=O)N1CC2(CC(c3cccc(NC(=O)COc4ccc(Cl)cc4)c3)=NO2)C[C@H]1C(N)=O (stereo not given in full),-3,1,-1,4,3
COc1ccc(-c2ccc(C#N)c(SCC(=O)OCc3ccccc3)n2)cc1OC,0,2,-3,-1,4
CN1CCN(c2c(F)cc3c(=O)c(C(=O)O)cn4c3c2SCC4)CC1,-14,-2,4,14,-4
CCCc1cc(NCc2ccccn2)n2nc(C)c(-c3ccccc3)c2n1,53,49,-1,94*,4
O=C(Nc1ccc(Cl)c(Cl)c1)C1=Cc2ccccc2OC1,50,-4,0,75*,4
COc1ccccc1NS(=O)(=O)c1cccc(NC(=O)Nc2ccc(Cl)cc2)c1,.,47,6,55*,7
CN1CCN(Cc2ccc(Sc3ccc(Cl)cc3)c([N+](=O)[O-])c2)CC1,86*,4,-3,-4,2
COCCCNC(=S)N/N=C/c1cccc(OC)c1O,2,88*,-6,1,1
Cc1ccc(Nc2nc3ccccc3nc2-n2nc(C)cc2C)cc1,41,1,4,7,-1
CC(=O)N1CCN(S(=O)(=O)c2ccc3c(c2)CC(=O)N3)CC1,4,3,0,.,-1
C#CCn1c(=NC(=O)c2ccc(S(=O)(=O)N3CCCc4ccccc43)cc2)sc2cc(S(N)(=O)=O)ccc21,.,1,16*,23,0
CN1CCN(S(=O)(=O)c2cccc(C(=O)Nc3ccccc3N3CCCCC3)c2)CC1,59,6,1,3,0
COc1ccccc1-n1c(=O)c2c3c(sc2n2c(=S)[nH]nc12)CCC3,-5,7,-2,10,-1
O=C(c1cc(-c2cccs2)nc2ccccc12)N1CCN(c2ccccc2O)CC1,-2,4,-3,68*,3
O=C(Nc1ccc(F)cc1)c1cccnc1,8,76*,-3,-1,5
O=C(/C=C/c1cccc(C(F)(F)F)c1)Nc1cccc(C(F)(F)F)c1,33,-6,4,88*,6
SMILES,CSC inhib,Beta apoptosis,PP1 counter,SKKanGAS inh,PP5 primary
CCOc1ccc(-c2ccc3nnc(SCC(=O)NCC4CCCO4)n3n2)cc1 (stereo not given),-13,.,-4,15,-1
Cc1ccc(Cc2cc(-c3ccc(C)cc3)n[nH]c2=O)cc1,-15,-19,3,17,0
Cc1ccc(-n2cccc2C(=O)NS(=O)(=O)c2ccc(C)cc2)cc1,-7,1,2,-3,-2
COc1ccc(/C=N/NC(=O)c2ccncc2)cc1COc1ccc(NC(C)=O)cc1,1,0,-4,-4,1
CC(C)(C)C(=O)NC(=S)NNC(=O)c1ccc(-c2ccccc2)cc1,91*,76*,2,91*,5
O=C(N/N=C\c1cc(Br)ccc1O)c1ccc(S(=O)(=O)N2CCCCC2)cc1,104*,100*,7,106*,0
O=C(Nc1ccc(S(=O)(=O)N2CCOCC2)cc1)c1cc(-c2cc(Cl)ccc2O)n[nH]1,94*,46,-1,33,5
CCCc1nnc(SCC(=O)NC2CCCC2)n1CCOC,.,-3,2,-7,0
CC(C)C[C@H](NC(=O)c1nc[nH]c1C(=O)NCc1ccccc1)C(=O)OCc1ccccc1,-5,-11,6,54*,7
Cc1ccc(NC(=O)c2ccc(=O)[nH]c2)cc1S(=O)(=O)N1CCCCC1,-3,-4,0,-7,1
Cc1nc(C)n(C(C)CNS(=O)(=O)c2ccc(C)c(C)c2)n1 (stereo not given),9,-3,0,-2,1
CC(=O)Nc1ccc(C(=O)CN2C(=O)NC3(CCCc4ccccc43)C2=O)c(F)c1 (stereo not given),5,4,.,.,.
COc1ccc(Cl)cc1NC(=O)c1cccc(NC(=O)CCC(=O)O)c1,-6,.,-1,-7,0
C/C(CC(=O)NCC(C)C)=N\NC(=O)COc1cc(C)c(Br)cc1Br,2,5,1,4,3
O=C(c1cc(-c2ccccc2Cl)nc2ccccc12)N1CCN(c2ccccn2)CC1,9,98*,.,.,.
Cc1cc(N/N=C/c2ccccc2O)nc(-c2ccccc2O)n1,54,69,-12,60*,7
Cc1cccc(NC(=O)c2cc(-c3cc(C)cc(C)c3O)n[nH]2)c1,76*,7,1,23,4
C[C@]12CC[C@@H]3c4ccc(O)cc4CC[C@H]3[C@@H]1CCC2=O,-4,-3,-1,-2,-1
Cc1ccc(-c2csc3ncn(CC#N)c(=O)c23)cc1,-2,0,-1,5,2
CCOC(=O)C1=C(CSc2nc3c(cc2C#N)CCC3)OC(N)=C(C#N)C1c1ccccc1 (stereo not given),-5,2,1,1,5
O=c1c2ccc(Cl)cc2nc(-c2cccc(C(F)(F)F)c2)n1O,-6,51,16*,97*,3
CCc1ccc(NC(=O)NNC(=O)c2cc3ccccc3cc2O)cc1,1,-7,15*,-1,0
O=C(Nc1ccc(Cl)cc1)N[C@@H]1c2c(ccc3ccccc23)OC[C@@H]1CO,23,-1,4,60*,9
CCOC(=O)CC(NC(=O)CCS(=O)(=O)c1ccc2c(c1)n(C)c(=O)c(=O)n2C)c1ccc(C)cc1 (stereo not given),-12,-4,-3,59*,-3
Cc1cccc(CSc2nc(N)c(C#N)c(-c3cccs3)c2C#N)c1,5,13,9,59*,5

# Screening results from PubChem.
